An excerpt weighted towards active compounds, which were near 1.6% of everything screened.
PLK1 inh – PLK1 (human) kinase inhibition | AID 619 | recombinant PLK1 kinase, TR-FRET peptide phosphorylation | inhibition, % at 10 µM | P53350 | actives 0.53% (n = 97,000);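 active means inhibition of 50% or more in the single-concentration screen; inactive means inhibition below 50%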
PTK2B oligo ant – antagonists of human Pyk2 oligomerization; z-score (the deposit names both 25 µM and 10 µM); Q14289; Q293 cells, Pyk2 FERM NanoBiT luminescence; stronger effect = lower value; actives 0.83% (n = 99,000);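 active means Z-score of -3 or lower, scaled per plate to the spread of control and sample wells; inactive means z-score above -3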;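 further: negative z-score means lost luminescence so less FERM oligomerization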
Target sequence (Q14289 whole entry, looked up): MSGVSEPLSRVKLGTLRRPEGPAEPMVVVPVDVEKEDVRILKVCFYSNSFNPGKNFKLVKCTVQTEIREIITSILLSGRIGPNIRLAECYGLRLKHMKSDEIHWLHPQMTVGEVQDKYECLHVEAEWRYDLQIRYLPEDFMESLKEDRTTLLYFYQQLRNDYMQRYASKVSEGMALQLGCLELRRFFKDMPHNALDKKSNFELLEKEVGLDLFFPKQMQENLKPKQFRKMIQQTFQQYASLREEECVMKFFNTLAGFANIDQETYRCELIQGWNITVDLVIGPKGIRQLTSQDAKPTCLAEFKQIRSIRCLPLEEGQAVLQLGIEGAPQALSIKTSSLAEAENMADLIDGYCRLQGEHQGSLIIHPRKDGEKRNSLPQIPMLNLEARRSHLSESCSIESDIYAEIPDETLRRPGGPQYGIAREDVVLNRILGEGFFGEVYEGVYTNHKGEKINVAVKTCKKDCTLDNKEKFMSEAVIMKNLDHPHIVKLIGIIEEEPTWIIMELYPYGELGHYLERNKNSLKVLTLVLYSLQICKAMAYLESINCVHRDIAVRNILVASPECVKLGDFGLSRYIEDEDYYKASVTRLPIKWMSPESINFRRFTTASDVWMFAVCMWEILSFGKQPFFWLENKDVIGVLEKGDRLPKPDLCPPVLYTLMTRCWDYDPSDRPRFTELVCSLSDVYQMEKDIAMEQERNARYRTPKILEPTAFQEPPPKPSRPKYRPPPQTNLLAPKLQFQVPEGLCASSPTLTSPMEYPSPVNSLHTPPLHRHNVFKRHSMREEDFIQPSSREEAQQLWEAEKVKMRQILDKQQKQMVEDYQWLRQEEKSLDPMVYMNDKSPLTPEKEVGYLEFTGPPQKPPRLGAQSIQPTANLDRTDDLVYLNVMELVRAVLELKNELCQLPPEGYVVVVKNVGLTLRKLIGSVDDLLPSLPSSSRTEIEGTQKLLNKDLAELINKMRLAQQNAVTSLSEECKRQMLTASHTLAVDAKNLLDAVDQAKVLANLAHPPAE
sEH inhibitor – blocks human soluble epoxide hydrolase activity. actives 0.34% (n = 91,000). recombinant human sEH enzymatic activity assay. inhibition, % at 2 µM; in the data active means inhibition above about 80%
sEH act – increases human soluble epoxide hydrolase activity; P34913; purified human sEH enzymatic activity, activator screen; activation, % at 2 µM; actives 0.04% (n = 91,000); AID 717; in the data active means activation above about 37%
Plk1 PBD FP – inhibitors of human Plk1 polo box domain binding | P53350 | Plk1 PBD phosphopeptide binding, fluorescence polarization | inhibition, %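 (tested at about 20 µM)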 | actives 0.13% (n = 97,000) | AID 693; in the data active means inhibition above about 34%, passing the limit was not always enough
Hits are given with their value; 0 = inactive; - = no result shown.

SMILES	PLK1 inh	PTK2B oligo ant	sEH inhibitor	sEH act	Plk1 PBD FP
COc1ccccc1NC(=O)N1CCN(c2ncccn2)CC1	0	0	0	0	0
CCCCN(CCCNC(=O)C1CCN(S(=O)(=O)CC)CC1)c1ccccc1	0	0	0	0	0
COc1ccc(-c2oc(NC(=O)CSc3nncn3C)c(C#N)c2-c2ccc(OC)cc2)cc1	0	-3.8	0	0	0
Cc1noc(C)c1COc1cccc(C(=O)NCc2ccccc2Cl)c1	0	0	86	0	0
Cc1[nH]nc2c1C(c1ccsc1C)C(C#N)=C(N)O2 (stereo unspecified)	61	0	0	0	0
CCOc1ccc(-c2nc(N)ncc2-c2ccccc2)c(O)c1	0	0	0	0	0
COc1ccc(C(=O)c2ccc(CC#N)s2)cc1	0	0	0	0	0
CCOc1c(Cl)cc(C(=O)Nc2ccccc2C(=O)O)cc1Cl	0	-4	0	0	0
CC(Sc1nc2ccccc2s1)C(=O)Nc1nnc(C(C)C)s1 (stereo unspecified)	0	-	0	37.3	0
COc1ccc(CNC(=O)C2CCC(CNS(=O)(=O)c3cccc4nsnc34)CC2)cc1 (stereo unspecified)	0	-	95	0	0
O=C(COc1ccc(F)cc1)Nc1nnc(-c2ccncc2)s1	0	0	0	0	0
CSC1=NCCN1C(=O)COc1ccccc1	69	-	-	-	0
O=C(Nc1nccs1)c1cc2c(s1)-c1ccccc1OC2	0	-	-	-	0
CCOC(=O)c1ccc(Nc2nc(-c3cccnc3)nc3ccccc23)cc1	0	-3.45	0	0	0
C/C(=N/OC(=O)c1c(F)cccc1F)c1nccs1	0	0	0	39	0
S=c1sc2c(N3CCOCC3)ncnc2n1-c1ccccc1	62	-	-	-	0
COc1ccc(S(=O)(=O)N2CCCN(S(=O)(=O)c3ccc(OC)c(C)c3)CC2)cc1C	0	0	0	0	0
CCCC(=O)Nc1nnc(-c2ccc(Cl)s2)o1	64	-	-	-	0
COc1ccc(S(=O)(=O)Nc2ccc3ccccc3c2)cc1C	0	-3.2	0	0	0
CCN(CCNC(=O)C1CCN(Cc2nc(-c3ccc(Cl)cc3)oc2C)CC1)c1ccccc1	0	0	83.7	0	0
COc1ccccc1NS(=O)(=O)c1cccc(C(=O)NN)c1	0	0	94	0	0
COc1ccc(CCN2C(=O)C3C4CC(C5C(C(=O)N/N=C\c6ccc(Cl)cc6)=NOC45)C3C2=O)cc1OC (stereo unspecified)	0	0	94	0	0
O=C(NCCC1=CCCCC1)c1ccc(F)c(S(=O)(=O)N2CCOCC2)c1	0	0	97.4	0	0
COc1ccccc1NS(=O)(=O)c1ccc(O)cc1	0	0	0	0	0
C=CCn1c2ccccc2c2nnc(SC(CC)C(=O)Nc3sc4c(c3C#N)CCCC4)nc21 (stereo unspecified)	0	0	0	0	0
SMILES	PLK1 inh	PTK2B oligo ant	sEH inhibitor	sEH act	Plk1 PBD FP
S=c1sc2c(N3CCN(Cc4ccccc4)CC3)ncnc2n1-c1ccccc1	0	0	0	0	0
COC(=O)c1ccccc1N1C(=O)[C@@H]2C(c3ccc(F)cc3)=NO[C@@H]2C1=O	0	0	0	0	0
O=C(Nc1ccc(N2CCN(C(=O)c3ccco3)CC2)c(Cl)c1)c1cc2ccccc2o1	0	-3.1	0	0	0
CCN(CC)c1ncn(Cc2c(Cl)cccc2Cl)c2ncnc1-2	0	0	-	-	0
Cn1ncc([N+](=O)[O-])c1C(=O)N1CCOCC1	0	0	0	0	0
COC(=O)c1ccc(C(=O)OC)c(NC(=O)COC(=O)CC2CC3CCC2C3)c1 (stereo unspecified)	0	0	0	0	0
CCOc1ccccc1C(=O)Nc1cc(Cl)ccc1O	0	-3.7	0	0	0
COc1ccc(C2C=C(c3ccc(C)c(C)c3)Nc3ncnn32)c(OC)c1OC (stereo unspecified)	67.4	-	-	-	0
O=C(Nc1ccc2c(c1)OCCO2)c1cc2sccc2n1Cc1ccc(F)cc1	0	-3.11	0	0	0
Cc1ccc(C(C(=O)NC(C)(C)C)N(Cc2ccco2)C(=O)CCC(=O)Nc2nccs2)cc1 (stereo unspecified)	0	-	0	0	0
CC(C)(C)c1cnnn1-c1ccc(NC(=O)c2ccc3c(c2)OCO3)cc1	0	0	93.2	0	0
CCn1cc(C(C)NC(=O)COc2ccc(Cl)cc2C)c(C)n1 (stereo unspecified)	0	0	0	0	0
CCOC(=O)C1=C(C)NC(SCC(=O)OC)=C(C#N)C1c1ccc(C(=O)OC)cc1 (stereo unspecified)	0	0	-	-	0
Cc1ccc2nc3sc(C(=O)Nc4ccc(N5CCOCC5)cc4)c(N)c3cc2c1	0	-	0	0	0
CCOC(=O)CSc1nc(NCc2ccco2)c2ccccc2n1	0	0	0	0	0
O=c1[nH]c(=O)n(Cc2ccco2)c2c1C(C(F)(F)F)(C(F)(F)F)N=C(Cc1ccccc1)N2	0	-3.7	0	0	0
CCc1ccccc1N1CCN(S(=O)(=O)c2ccc(F)c(C)c2)CC1	0	-3.3	0	0	0
COc1cc(S(=O)(=O)N2CCN(c3ccccc3)CC2)ccc1Cl	0	0	0	0	0
CC(C)(C)OC(=O)NC(CCCCNC=O)C(=O)O (stereo unspecified)	0	0	0	0	0
O=C(CSC1=NCCS1)Nc1ccnc2ccccc12	-	0	-	-	-
CCC(Sc1nc2ccccc2s1)C(=O)Nc1nnc(C)s1 (stereo unspecified)	0	0	0	0	0
COc1ccc(OC)c(S(=O)(=O)Nc2ccc(Oc3ccccc3)cc2)c1	0	-3.6	0	0	0
CCCOc1ccc(C2C(C(=O)OC)=CN(CCOC)C=C2C(=O)OC)cc1	0	-3.5	0	0	0
c1ccc(Cn2nnnc2C(c2cccnc2)N2CCN(c3ccccc3)CC2)cc1 (stereo unspecified)	0	0	-	-	0
CCc1nc(SCC(=O)N2CCC(C)CC2)c2c(=O)n(C)c(=O)n(C)c2n1	68	-	-	-	0
SMILES	PLK1 inh	PTK2B oligo ant	sEH inhibitor	sEH act	Plk1 PBD FP
O=C(Nc1nc2n(n1)C(c1ccccc1)CC(c1ccc(Cl)cc1)N2)c1ccco1 (stereo unspecified)	0	0	0	0	0
Cc1ccc(C(=O)C2(C)C3c4cc(Br)ccc4OC(=O)C32C(=O)c2ccco2)cc1 (stereo unspecified)	0	-3.13	0	0	0
CCN(CCNC(=O)C1CCN(Cc2nc(-c3cccc(Cl)c3)oc2C)CC1)c1ccccc1	0	0	89.8	0	0
CC(=O)Nc1ccc(OCC(O)Cn2nc(C)c(Br)c2C)cc1 (stereo unspecified)	0	0	0	0	0
COc1ccc(C2CC(c3ccccc3)Nc3nc(NC(=O)c4ccco4)nn32)cc1 (stereo unspecified)	0	-3.7	0	0	0
COC(=O)C1C(=O)C2=C(CC1C)NC(C)=C(C(=O)OCCOc1ccccc1)C2c1ccc(C)o1 (stereo unspecified)	0	-3.9	0	0	0
O=C(Nc1ccc2c(c1)OCCO2)c1cc2sccc2n1Cc1ccccc1	0	-3.77	0	0	0
CC(C)OC(=O)CC12CN(C)CC(CC(=O)OC(C)C)(CN(C)C1)C2=O	0	0	0	0	0
CCOc1ccc(S(=O)(=O)Nc2ccccc2C(=O)Nc2ccccc2N2CCOCC2)cc1	0	-3.1	0	0	0

Screening data deposited in PubChem by several laboratories.
